Experimental data from PubChem BioAssay (NCI).
About 83,000 compounds went through this panel and 20% of them were active in at least one assay; those are over-represented in the sample as a whole.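 Growth was measured after 48 h exposure to one concentration of compound in 96-well plates. Values under 10 count as active.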 Values without a mark were called inactive. Activity calls are given as the source filed them.

Tests used:
Assay in all cases: NCI-60 one-dose screen, 48 h (100 = growth as untreated, 0 = no growth, -100 = all killed)
Conditions in all cases: 10 µM unless noted
NCI-H23 lung = test system: NCI-H23 lung
NCI-H226 lung = test system: NCI-H226 lung
NCI-H322M lung = test system: NCI-H322M lung
HOP-62 NSCLC = test system: HOP-62 NSCLC
NCI-H460 lung = test system: NCI-H460 lung
HOP-92 NSCLC = test system: HOP-92 NSCLC
NCI-H522 lung = test system: NCI-H522 lung
A549/ATCC NSCLC = test system: A549/ATCC NSCLC
786-0 renal = test system: 786-0 renal
COLO 205 colon = test system: COLO 205 colon
DU-145 prostate = test system: DU-145 prostate
K-562 leukemia = test system: K-562 leukemia
MALME-3M melanoma = test system: MALME-3M melanoma
MDA-MB-231 breast = test system: MDA-MB-231 breast
RXF 393 renal = test system: RXF 393 renal
SF-268 CNS = test system: SF-268 CNS
SF-295 CNS = test system: SF-295 CNS
SF-539 CNS = test system: SF-539 CNS
UACC-257 melanoma = test system: UACC-257 melanoma
M14 melanoma = test system: M14 melanoma

Compound | growth (NCI-H23 lung) | growth (NCI-H226 lung) | growth (NCI-H322M lung) | growth (HOP-62 NSCLC) | growth (NCI-H460 lung) | growth (HOP-92 NSCLC) | growth (NCI-H522 lung) | growth (A549/ATCC NSCLC) | growth (786-0 renal) | growth (COLO 205 colon) | growth (DU-145 prostate) | growth (K-562 leukemia) | growth (MALME-3M melanoma) | growth (MDA-MB-231 breast) | growth (RXF 393 renal) | growth (SF-268 CNS) | growth (SF-295 CNS) | growth (SF-539 CNS) | growth (UACC-257 melanoma) | growth (M14 melanoma)
O=C(CCCCCCN1CC(=O)N2[C@H](c3ccc(Cl)cc3)c3[nH]c4ccccc4c3C[C@@H]2C1=O)NO | 60.2% | 84.1% | 64.1% | 61.9% | 54.2% | 44.4% | 32.8% | 90.1% | 92.9% | 57.3% | 72.2% | 25.2% | 23% | 68.9% | 65.7% | 85.1% | 85.6% | 57% | 36.4% | 61.7%
OCCNCCNC(Cc1ccc(Cl)cc1)c1ccccc1 (stereo not given) | 96.2% | 98.1% | 93.1% | 72.2% | 107% | 38.4% | 64.1% | 88.1% | 57.5% | 70% | 99.7% | 88.5% | 107% | 75.7% | 84.5% | 88.8% | 92.2% | 72.9% | 104% | 90.5%
O=C(N=Nc1c(O)[nH]c2ccccc12)Nc1ccc(F)cc1 | 96.8% | 91.7% | 93.8% | 83.2% | 108% | 94% | 78.5% | 87.5% | 97.3% | 103% | 105% | 85% | 97.6% | 94% | 110% | 104% | 95% | 94.9% | 93.9% | 99.7%
O=C(Nc1ccccc1[N+](=O)[O-])c1ccc(Cl)c(Cl)c1 | 86.6% | 79.9% | 101% | 102% | 93.4% | 69.7% | 69.9% | 104% | 105% | 110% | 102% | 91.9% | 93.5% | 93.2% | 88.1% | 89.8% | 93.3% | 89.4% | 90.8% | 101%
Cn1cc(-c2nn3cc(-c4cccs4)nc3s2)c2cc(F)ccc21 | 58% | 67% | 50.1% | 28.4% | 8.02% (active) | 39.6% | 5.4% (active) | 37.7% | 49.2% | 22% | 51.1% | 15.5% | 21.2% | 34.5% | 64.4% | 45.2% | 28.2% | 24.3% | 63.4% | 6.34% (active)
Cc1cccc(Oc2ccc(Nc3ncnc4ccc(NC(=O)CN5CCN(C)CC5)cc34)cc2Cl)c1 | 69.6% | 85.2% | 15.1% | 60% | 2.18% (active) | 43.1% | 0.619% (active) | 28.4% | -40.7% (active) | -43.4% (active) | 33.2% | -6.17% (active) | -72.6% (active) | -47.2% (active) | -65.6% (active) | 42% | 63.9% | -77.1% (active) | -66.4% (active) | -72.7% (active)
[2H]C([2H])([2H])Oc1ccc(F)cc1/C=C/C(=O)/C=C(/C=C/c1cc(F)ccc1OC([2H])([2H])[2H])OB(F)F | 76.6% | 109% | 108% | 97.8% | 95.5% | 99.7% | 18.9% | 90.8% | 86.3% | 57.6% | 85.1% | 47.6% | 68.7% | 98.4% | 100% | 98.6% | 101% | 113% | 78.7% | 70.1%
CC1C(/C=N/NC(N)=S)C(C#N)(C#N)C1(C#N)C#N (stereo not given) | 101% | 101% | 102% | 105% | 99.8% | 92.9% | 99.4% | 100% | 104% | 115% | 96.8% | 84.1% | 103% | 106% | 106% | 91.4% | 107% | 111% | 96.3% | 102%
S=c1nc2oc(-c3ccccc3)c(-c3ccccc3)c2c(/N=C\c2ccco2)[nH]1 | 88.2% | 102% | 105% | 82.5% | 115% | 92.4% | 86.1% | 95.3% | 97% | 120% | 100% | 89.3% | 99.3% | 98.5% | 99.3% | 90.2% | 94.3% | 95.8% | 105% | 103%
COc1ccc(C(O)c2cc3c(N)c(C(=O)Nc4cccc(Cl)c4C)sc3nc2C)cc1 (stereo not given) | 25.5% | 54.5% | 39.4% | 16.2% | -6.01% (active) | 16.2% | -34.9% (active) | 10.5% | 22.2% | -23% (active) | 3.08% (active) | 6.61% (active) | 41.7% | 1.27% (active) | 33.7% | 13.2% | 17.4% | -4.61% (active) | 44.1% | 7.3% (active)
Cc1cn(-c2cc(NC(=O)c3cncc(C#Cc4c(N)ncc5ccc(F)cc45)c3)cc(C(F)(F)F)c2)cn1 | 25% | 36.2% | 65.7% | 67.3% | 49.2% | -8.98% (active) | 58.1% | 61.3% | 77.1% | 11.6% | 70.5% | 3.34% (active) | 21.5% | 27.1% | 62.7% | 64.6% | 85.2% | 51.5% | 52.9% | 26.6%
CN1CCN(CCOc2ccc(-c3cnc4c(-c5cccc(F)c5F)cnn4c3)cc2)CC1 | 35.9% | 97.9% | 96% | 106% | -55.9% (active) | 100% | 88.6% | -7.4% (active) | -61.4% (active) | 87.6% | 8.58% (active) | -31.3% (active) | -44% (active) | 85% | 97% | 25.3% | -3.66% (active) | -72.5% (active) | -19.1% (active) | -78.9% (active)
N#Cc1ccc(O)c(C2=NCC(Cc3ccccc3)O2)c1 (stereo not given) | 54.5% | 65.9% | 59.9% | 24.1% | 23.5% | 65% | -17.5% (active) | 35.8% | 38.7% | 60.7% | 55.7% | 26.5% | 64.3% | 77.6% | 62.4% | 52.2% | 31.2% | 68.7% | 63.6% | 45.4%
CCN1C(=O)N(CC)C2C1NN=c1s/c(=C\c3ccc[nH]3)c(=O)n12 (stereo not given) | 42.9% | 68% | 36.5% | 25.9% | 4.38% (active) | 54.2% | -15.6% (active) | 7.44% (active) | 31% | 4.65% (active) | -11.9% (active) | 10.2% | 34.5% | 30.6% | -26.6% (active) | 44.6% | 12.4% | -21.5% (active) | 46.7% | -5.38% (active)
C#CCn1cnc2cnc(Nc3cccc(NC(=O)C=C)c3)nc21 | 95.6% [6.25 µM] | 78.8% [6.25 µM] | 96.1% [6.25 µM] | 78.6% [6.25 µM] | 90.6% [6.25 µM] | 32.6% [6.25 µM] | 71.4% [6.25 µM] | 85.3% [6.25 µM] | 56.8% [6.25 µM] | 82.2% [6.25 µM] | 93.5% [6.25 µM] | 5.9% [6.25 µM] (active) | 76.7% [6.25 µM] | 81.5% [6.25 µM] | 86.6% [6.25 µM] | 84.7% [6.25 µM] | 72.4% [6.25 µM] | 72.3% [6.25 µM] | 61.5% [6.25 µM] | 62% [6.25 µM]
